Our source for the growth inhibition values is PubChem BioAssay (NCI).

This assay is described as follows: NCI Yeast Anticancer Drug Screen. Data for the rad14 strain (AID 159).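 Note: 0% = growth of vehicle-treated control cultures.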 Conditions: S. cerevisiae rad14 strain growth inhibition, hits give high values. The method, then:
Growth inhibition of yeast strains with defined genetic alterations is measured as a screen for potential anti-cancer activity. Selected strains with alterations in DNA damage repair or cell cycle control were exposed to compounds and growth inhibition was measured relative to vehicle treated controls. The strain used in this assay is rad14

About 79,000 compounds went through this panel and 15% of them were active in at least one assay; those are over-represented in the sample as a whole. Values without a mark were called inactive. The source made the active and inactive calls. Cut-off read from the data, not from the text of the source: active = growth inhibition above about 70%; inactive = the rest.

For `NCCOc1ccc(/C(=C(/Cl)c2ccccc2)c2ccccc2)cc1`, the growth inhibition is, setting by setting: (at 1.2 µM) -16%; (at 3.7 µM) -18%; (at 11.0 µM) 72% (active); (at 33.0 µM) 98% (active); (at 100.0 µM) 96% (active).
As to `O=CC1(F)CC1(c1ccccc1)c1ccccc1` (stereo not given), the growth inhibition (at 1.2 µM) was 0%; the growth inhibition (at 3.7 µM) is 1%; the growth inhibition (at 11.0 µM) is 2%; the growth inhibition (at 33.0 µM) was 7%; the growth inhibition (at 100.0 µM) was 80% (active).
Taken in the same sequence, the figures for `O=C(NCCNCCNC(=O)c1cc(-c2ccccc2)nc2ccccc12)c1cc(-c2ccccc2)nc2ccccc12` were -3%, -1%, -2%, 4% and 4%.
On to `CCCCCCCCNCCCCCCCC`, for which the growth inhibition reads like this: (at 1.2 µM) 50%; (at 3.7 µM) 82% (active); (at 11.0 µM) 97% (active); (at 33.0 µM) 98% (active); (at 100.0 µM) 98% (active).
For `COC1=CCC23C(=O)C=CC(=O)C2(C1)C(=O)c1ccccc1C3=O` (stereo not given), the growth inhibition by setting is: (at 1.2 µM) -24%; (at 3.7 µM) 2%; (at 11.0 µM) 1%; (at 33.0 µM) 50%; (at 100.0 µM) 92% (active).
As to `OC(Cc1cccc2ccccc12)CN1CCC(c2ccccc2)CC1` (stereo not given), the growth inhibition by setting is: (at 1.2 µM) 71% (active); (at 3.7 µM) 75% (active); (at 11.0 µM) 89% (active); (at 33.0 µM) 97% (active); (at 100.0 µM) 98% (active).
The matching figures for `CCN(CC)CCC(=O)Nc1ccc2sc3ccccc3c(=O)c2n1`: -1%, 5%, 25%, 34% and 25%.
Taken in the same sequence, the figures for `COc1ccc2nc(CCc3ccccc3)ccc2c1` were 3%, -8%, 11%, 2% and 95% (active).
